Assay results from PubChem BioAssay AID651604 (The Scripps Research Institute Molecular Screening Center, 2012).
The campaign covered roughly 1,500 compounds. About 1,400 (93%) were called active. The set was probably picked from earlier hits. Only a sample is shown. Values without a mark were called inactive. No stated cut-off is given here; in the data, active means inhibition above about 9.5%; inactive means the rest.

Assay: binders of control antibody PGV04, counter-screen for PG9 antibody binder project, biochemical, TR-FRET, distinct HIV envelope site (AID 651604)
Settings: TR-FRET PGV04 antibody-gp120 binding, at 6.7 µM, stronger effect = higher value

Row | Compound | inhibition
1 | O=C(COC(=O)c1ccc2c(c1)OCCO2)NCc1ccccc1Cl | 33.7% (active)
2 | COc1ccc(-c2c(C)nn3c(N4CCC(C(=O)N5CCCCC5)CC4)cc(C)nc23)cc1OC | 12.2% (active)
3 | O=C(O)CCCCCNc1ncnc2ccc(Br)cc12 | 30.4% (active)
4 | O=C(Nc1nnc(-c2ccccc2F)s1)c1ccccc1F | 36.9% (active)
5 | Cc1nc2cc(NC(=O)CSc3nc4c(C)cccc4cc3C#N)ccc2s1 | 59.1% (active)
6 | N#Cc1c(N)nc2c3c(sc(=N)c2c1N)NC(=O)CC3c1ccccc1Cl (stereo not drawn) | 37% (active)
7 | CCCCNC(=O)CSc1nc2n[nH]c(C)c2c(=N)n1-c1cccc(Cl)c1C | 63.2% (active)
8 | C=CCOc1cccc(C2C(C(=O)c3ccc(C)o3)=C(O)C(=O)N2CCCn2ccnc2)c1 (stereo not drawn) | 22.6% (active)
9 | COc1ccc(Cl)cc1NC(=O)Cn1nc(-c2ccc(C)cc2)n(C)c1=S | 26.6% (active)
10 | CCCc1nc(SCC(=O)Nc2ccc(S(=O)(=O)N(C)C)cc2)c2ccccc2n1 | 41% (active)
11 | COCCNC(=O)c1cc2c(Br)ccc(Br)c2nc1N | 20.9% (active)
12 | CCOc1ccc2cc(C#N)c(SCC(=O)OC)nc2c1 | 65.8% (active)
13 | CCOC(=O)c1c(C)[nH]c(C(=O)OCC(=O)c2ccc(OC)cc2OC)c1C | 54.4% (active)
14 | Cc1nc2nc(SCC(=O)c3ccccc3)[nH]c2cc1Br | 46.9% (active)
15 | O=C(Oc1ccccc1)Oc1ccc2c(c1)oc(=O)c1ccccc12 | 46.4% (active)
16 | COC(=O)c1ccc(NC(=S)Nc2cccc(C)n2)cc1 | 16.1% (active)
17 | COc1ccc(-c2csc(NC(=O)c3ccc(N4C(=O)CCC4=O)cc3)n2)cc1OC | 20.8% (active)
18 | COCCCNc1nc2c(-c3cccc(C)c3)nnn2c2ccc(Cl)cc12 | 30.7% (active)
19 | CC(=O)c1sc(NC(=O)CCCOc2ccccc2C)nc1C | 29.6% (active)
20 | COc1cccc(-c2ccc(C#N)c(SCC(=O)NCCc3ccc(Cl)cc3)n2)c1 | 13% (active)
21 | S=c1[nH]c2ccccc2c2ccccc12 | 11.6% (active)

Row | Compound | inhibition
22 | CCOc1cccc(NC(=O)Cn2nc(-c3ccc4c(c3)OCCO4)ccc2=O)c1 | 25.3% (active)
23 | O=C(NCc1ccc(Cl)cc1)c1cc2c(nc3sccn32)s1 | 30.7% (active)
24 | N#C/C=C1\Sc2ccccc2C(=O)N1CC(=O)N1CCN(S(=O)(=O)c2ccccc2)CC1 | 36.9% (active)
25 | Cc1c(-c2ccccc2)nc(N)c(C#N)c1-c1cccs1 | 27.9% (active)
26 | Cn1c(=S)sc2ccc3ccccc3c21 | 15.2% (active)
27 | CC1(C)Cc2ccccc2-c2[nH]c(=S)[nH]c(=O)c21 | 7.23%
28 | N#Cc1ccccc1NC(=O)c1cccc(COc2ccc(Cl)cc2Cl)c1 | 24.8% (active)
29 | Cc1cc2c(cc1C)N1C(=O)c3cc4ccccc4cc3NC(=O)C1C(=O)N2 (stereo not drawn) | 17% (active)
30 | COc1ccc(CCNC(=O)CSc2nc(-c3ccc(OC)c(OC)c3)ccc2C#N)cc1 | 38.1% (active)
31 | Cc1ccc(-n2ncc3c(=O)n(-c4ccc(C)c(C)c4)c(-c4ccco4)nc32)cc1 | 11.9% (active)
32 | CC(=O)c1cc(C#N)c(SCC(=O)Nc2nccs2)nc1C | 51.4% (active)
33 | O=C(C1=C(O)C(=O)N(Cc2ccccc2)C1c1ccco1)c1ccco1 (stereo not drawn) | 39.4% (active)
34 | COc1cccc(NS(=O)(=O)c2ccc3[nH]cc(C(=O)NCCCOC(C)C)c(=O)c3c2)c1 | 19.8% (active)
35 | CC(C)OCCCNC(=O)c1cc(Sc2ccc(F)cc2)nc2ccccc12 | 28.9% (active)
36 | C=CCn1c(=NC(=O)c2ccc(S(=O)(=O)N3CCCC3)cc2)sc2cc(NC(C)=O)ccc21 | 43% (active)
37 | CCCOc1ccc(C2C(C(=O)c3ccc(C)o3)=C(O)C(=O)N2CCCn2ccnc2)cc1 (stereo not drawn) | 65.3% (active)
38 | O=C(Nc1cccc(S(=O)(=O)Nc2ccc(Cl)cc2)c1)c1ccc2c(c1)OCCO2 | 34.2% (active)
39 | CCOc1cc2ccccc2cc1C(=O)Nc1ccccn1 | 16.9% (active)
40 | O=C(Nc1c(Br)cc2c(c1Br)Cc1cc([N+](=O)[O-])ccc1-2)C(Cl)Cl | 79.2% (active)
41 | CCn1nnc2cc(C(=O)Nc3ccc(C(=O)OC(C)C)cc3)ccc21 | 37% (active)
42 | Cc1cccc(Nc2nc3c(S(=O)(=O)c4ccccc4)nnn3c3ccccc23)c1C | 34.2% (active)

Row | Compound | inhibition
43 | N#Cc1c(-c2cccs2)nc(SCC(=O)c2ccc(Br)cc2)[nH]c1=O | 38.1% (active)
44 | CCOc1ccc(C(=O)COC(=O)c2ccc(-n3cnnn3)cc2)cc1 | 34% (active)
45 | Cc1ccc(-c2cc(C(=O)NCc3cn(C)nc3C)c3cc(Br)ccc3n2)cc1 | 25.8% (active)
46 | O=C(N=C1SC2CS(=O)(=O)CC2N1Cc1ccccc1)c1ccccc1 (stereo not drawn) | 46.9% (active)
47 | COc1ccc(-n2nnnc2-c2nc3ccccc3s2)cc1 | 59.6% (active)
48 | COC(=O)C1=C(C)N(Cc2ccccc2C(F)(F)F)C(=NCc2ccc(OC)cc2)NC1c1cccc(C(F)(F)F)c1 (stereo not drawn) | 6.34%
49 | C=CCn1c(=NC(=O)c2cccs2)sc2cc(NC(C)=O)ccc21 | 12.5% (active)
50 | O=C1C(=O)N(CCN2CCOCC2)C(c2cccc(Cl)c2)/C1=C(/O)c1ccc2c(c1)OCO2 (stereo not drawn) | 42.7% (active)
51 | Cc1cc(Br)ccc1NC(=O)c1sc2ncn(CC(=O)N3CCN(c4ccccn4)CC3)c(=O)c2c1C | 15.6% (active)
52 | Cc1nc(-c2ccccc2)sc1-c1nc(-c2ccccc2)ncc1S(=O)(=O)c1ccccc1 | 11.5% (active)
53 | Cc1cc(C)cc(NC(=O)C2CCCN(S(=O)(=O)c3ccc4[nH]c(=O)ccc4c3)C2)c1 (stereo not drawn) | 34.2% (active)
54 | N#Cc1ccccc1Sc1ccccc1C(=O)OCC(=O)NC1CCCCC1 | 45.7% (active)
55 | CCc1ccc(NC(=O)CSc2nnc(-c3cnccn3)n2Cc2ccco2)cc1 | 29.1% (active)
56 | Fc1cc(F)c2nc(Nc3nc4c(F)cccc4s3)sc2c1 | 15.5% (active)
57 | O=C(O)CCC(=O)Nc1nc2ccc([N+](=O)[O-])cc2s1 | 5.74%
58 | CCn1c(SCC(=O)Nc2cccc(F)c2)nnc1-c1cc2cc(Br)ccc2o1 | 58.4% (active)
59 | COc1cccc(-n2c(SCC(=O)c3c[nH]c4ccccc34)nc3ccccc3c2=O)c1 | 32.9% (active)
60 | CC(=O)c1sc2nc(SCC(=O)N3CCCCC3)[nH]c(=O)c2c1C | 32.7% (active)
61 | O=C1COc2ccc(C(=O)COC(=O)c3ccccc3Cl)cc2N1 | 32.6% (active)
62 | Cc1ccc(-n2c(SCC(=O)NCCC3=CCCCC3)nc3n[nH]c(C)c3c2=N)cc1Cl | 27.8% (active)
63 | COc1ccc(CC(=O)Nc2ccc(-c3nnc(-c4ccccc4)o3)cc2)cc1 | 24.6% (active)
